This passage reports growth inhibition results from PubChem BioAssay (NCI).

Each structure is given as a SMILES string. This is part of a sample that, as a whole, favours compounds with a hit. Of some 79,000 tested, about 15% had one in any assay. Unmarked numbers belong to inactive results. The source made the active and inactive calls. No stated cut-off is given here; in the data, active means growth inhibition above about 70%; inactive means the rest.

The nature of experiment [1]: NCI Yeast Anticancer Drug Screen. Data for the rad50 strain (AID 155).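 Further: 0% = growth of vehicle-only cultures of the same strain.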 As to conditions: S. cerevisiae rad50 strain growth inhibition; at 50.0 µM; active compounds read high. The method, boiled down: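 Vehicle-treated cultures provide the reference for the growth inhibition reported for compound-exposed, repair-deficient yeast.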
A short description of experiment [2]: NCI Yeast Anticancer Drug Screen. Data for the mec2-1 strain (AID 157). As to conditions: S. cerevisiae mec2-1 strain, at 50.0 µM, active compounds read high. In short, it runs like this:
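Each compound was tested on mec2-1 yeast, a strain altered in DNA damage repair or cell cycle control. Growth inhibition is reported relative to vehicle.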

The nature of experiment [3]: NCI Yeast Anticancer Drug Screen. Data for the sgs1 mgt1 strain (AID 161).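 Further: 0% = growth of cultures given vehicle only.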 As to conditions: S. cerevisiae sgs1 mgt1 strain, at 50.0 µM, active compounds read high. The method, boiled down:
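Read-out: growth inhibition vs vehicle controls. Cells: mutant yeast strain deficient in DNA damage repair.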

The nature of experiment [4]: NCI Yeast Anticancer Drug Screen. Data for the cln2 rad14 strain (AID 165).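 Further: 0% = growth equal to vehicle treated cultures.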 As to conditions: S. cerevisiae cln2 rad14 strain, at 50.0 µM, active compounds read high. The method, boiled down: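 Test compounds were added to cln2 rad14 yeast cultures; inhibition of growth was then determined by comparison with vehicle treatment.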
The nature of experiment [5]: NCI Yeast Anticancer Drug Screen. Data for the bub3 strain (AID 167). As to conditions: S. cerevisiae bub3 mutant strain, at 50.0 µM, active compounds read high. The method, boiled down: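 Mutant yeast screening strain plus compound; vehicle-treated cultures serve as the 0% inhibition reference.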
Experiment [6] is described as follows: NCI Yeast Anticancer Drug Screen. Data for the mlh1 rad18 strain (AID 175). The following applies: S. cerevisiae mlh1 rad18 strain growth inhibition; at 50.0 µM; active compounds read high. The method, boiled down:
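Inhibition values reflect reduced growth of mutant yeast versus vehicle-treated controls following compound exposure; the mutations affect DNA damage repair.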

Consider `CNC(=O)N(C)c1cc(N(C)C)nc(OC)n1`, for which the growth inhibition in experiment [1] is -16.4%; in experiment [2], -34.6%; in experiment [3] it was -19.4%; in experiment [4], -9.4%; in experiment [5], -20.8%; in experiment [6] it was -23.4%.
On to `CC(C)Cc1c(N)nc(NCCCC(N)C(=O)O)[nH]c1=O` (stereo unspecified), for which the growth inhibition in experiment [1] is 13.5%; in experiment [2], -16.9%; in experiment [3], -3.55%; in experiment [4] it was 13.1%; in experiment [5], 9.8%; in experiment [6], 11.8%.
On to `COc1cccc2c1ccc1nonc12`, for which the growth inhibition in experiment [1] is 0.05%; in experiment [2] it was -4.1%; in experiment [3], -2.25%; in experiment [4], -50%; in experiment [5], -19.1%; in experiment [6], 2.2%.
For the compound `CN(C)c1ccc(NN=C2SC(=Nc3ccccc3)C(=Nc3ccccc3)S2)cc1`, the growth inhibition in experiment [1] was 41.5%; in experiment [2], -17.9%; in experiment [3] it was -10.2%; in experiment [4], 18.1%; in experiment [5], 25.2%; in experiment [6], 8.15%.
As to `COc1ccc(/C(C)=N/[O-])cc1CS[n+]1ccccc1`, the growth inhibition is 15.1% in experiment [1]; 27.7% in experiment [2]; 47.4% in experiment [3]; -4.4% in experiment [4]; 59.2% in experiment [5]; 48.6% in experiment [6].
With `CC(CCl)CC#N` (stereo unspecified), the growth inhibition in experiment [1] is -5.6%; in experiment [2], -19.1%; in experiment [3], 7.9%; in experiment [4] it was 13.1%; in experiment [5], -10%; in experiment [6] it was -1.1%.
Take `Oc1ccccc1CNCc1nc2ccccc2[nH]1`: the growth inhibition in experiment [1] is -8.1%; in experiment [2] it was -1.7%; in experiment [3], -11.6%; in experiment [4], -8.7%; in experiment [5] it was -4.4%; in experiment [6], 18.6%.
On to `N#CC(C(=O)C(N)=O)c1ccccc1Cl` (stereo unspecified), for which the growth inhibition in experiment [1] was -13.5%; in experiment [2], -26.8%; in experiment [3] it was -6.8%; in experiment [4], -0.7%; in experiment [5], -12.2%; in experiment [6], -17.3%.
Regarding `CCC(=N\NC(N)=S)/C(C)=N/O`, the growth inhibition in experiment [1] is -2.35%; in experiment [2] it was 6.3%; in experiment [3], 19.4%; in experiment [4] it was 15.2%; in experiment [5], 14.3%; in experiment [6], 16.3%.
In the case of `CC(=O)N/C(=C\c1ccccc1)C(N)=O`, the growth inhibition in experiment [1] was 9.9%; in experiment [2], 12.9%; in experiment [3] it was 1.2%; in experiment [4], 0.6%; in experiment [5], 36%; in experiment [6] it was 1.55%.
Consider `CC(O)COc1ccccc1Cl` (stereo unspecified), for which the growth inhibition is 5.2% in experiment [1]; -2% in experiment [2]; 16.5% in experiment [3]; -46.9% in experiment [4]; -0.4% in experiment [5]; 6.85% in experiment [6].
Take `CC(O)CNC(=O)C(C)O` (stereo unspecified): the growth inhibition in experiment [1] was 11.8%; in experiment [2], -27.6%; in experiment [3], -25.8%; in experiment [4] it was -5.45%; in experiment [5] it was 8.25%; in experiment [6], 7.6%.
As for `O=C(Nc1ccc(Cl)c(Cl)c1)OCCN1CCOCC1`, the growth inhibition in experiment [1] is 82.3% (active); in experiment [2], 97.2% (active); in experiment [3], 94% (active); in experiment [4], 67.2%; in experiment [5], 91.2% (active); in experiment [6], 92.8% (active).
As for `COc1c(NC(=O)c2c(Br)c(Br)c(Br)c(Br)c2C(=O)O)cccc1[N+](=O)[O-]`, the growth inhibition is 1.5% in experiment [1]; 6.65% in experiment [2]; 7.65% in experiment [3]; -4.2% in experiment [4]; -1.2% in experiment [5]; 17.1% in experiment [6].
`Cc1cc(C#N)c[n+](C)c1`: the growth inhibition in experiment [1] was -7.25%; in experiment [2] it was -14.3%; in experiment [3], -25%; in experiment [4], 16.1%; in experiment [5] it was 5.25%; in experiment [6] it was -3.75%.
Turning to `CC(CC#N)=C(c1ccccc1)c1ccccc1`, the growth inhibition is 17.4% in experiment [1]; 18.9% in experiment [2]; 14% in experiment [3]; 16% in experiment [4]; -12.8% in experiment [5]; -5.05% in experiment [6].
With `COc1cc(Nc2cnc3cc(N)ccc3n2)cc(OC)c1OC`, the growth inhibition in experiment [1] is -16.8%; in experiment [2], -33.8%; in experiment [3], -31.2%; in experiment [4], -16.2%; in experiment [5], -9.65%; in experiment [6] it was -45.5%.
`C/C(=N\N(C)C)c1sc(-n2nc(-c3ccccc3)cc2-c2ccccc2)nc1C`: the growth inhibition in experiment [1] was 10.7%; in experiment [2] it was -10.2%; in experiment [3], 17.6%; in experiment [4], -8%; in experiment [5], 11%; in experiment [6], 8.75%.
Regarding `CCOC(=O)c1cc2c(OC)cc(OC)cc2oc1=O`, the growth inhibition in experiment [1] is 21.8%; in experiment [2] it was 2.6%; in experiment [3] it was 25.1%; in experiment [4] it was 32.8%; in experiment [5] it was 28.9%; in experiment [6] it was 2.55%.
Consider `Cc1cc[n+](CCc2c[nH]c3ccccc23)cc1C`, for which the growth inhibition in experiment [1] was 30.5%; in experiment [2], -0.3%; in experiment [3], 11.9%; in experiment [4] it was 20.4%; in experiment [5], -1.65%; in experiment [6], 10.8%.
`CCN(CC)CC(C)(C)C(=O)/C=C/c1ccc(OC)cc1`: the growth inhibition in experiment [1] is -3.7%; in experiment [2], -8.2%; in experiment [3], 7.35%; in experiment [4], -5.5%; in experiment [5], 0.05%; in experiment [6] it was -7.3%.
